Results taken from PubChem BioAssay (EPA / NIEHS).
Values joined by “and” are separate entries in the source; they are usually repeats but may differ in a detail not shown here. Equal values may be shown once. Inconclusive results are not listed. More than one record can exist for a structure, and the calls need not agree. Active and inactive are the calls of the source. The calls were made as follows, unless noted: active = hit-call score of the fitted dose curve at least 0.9, where 1 is the maximum; inactive = score below 0.9.

Columns and labels:
[1] = biological target: Nuclear respiratory factor 1 (Homo sapiens) (UniProt Q16656); test: ATG_NRF1_CIS: Attagene CIS-FACTORIAL HepG2 Assay for human Nuclear Respiratory Factor 1 (NRF1) Orphan Gene (AID 2282987); details: HepG2 NRF1 cis-element reporter, Attagene multiplex; actives raise or lower the signal
Sequence of Nuclear respiratory factor 1 (Homo sapiens) (Q16656 whole entry, looked up): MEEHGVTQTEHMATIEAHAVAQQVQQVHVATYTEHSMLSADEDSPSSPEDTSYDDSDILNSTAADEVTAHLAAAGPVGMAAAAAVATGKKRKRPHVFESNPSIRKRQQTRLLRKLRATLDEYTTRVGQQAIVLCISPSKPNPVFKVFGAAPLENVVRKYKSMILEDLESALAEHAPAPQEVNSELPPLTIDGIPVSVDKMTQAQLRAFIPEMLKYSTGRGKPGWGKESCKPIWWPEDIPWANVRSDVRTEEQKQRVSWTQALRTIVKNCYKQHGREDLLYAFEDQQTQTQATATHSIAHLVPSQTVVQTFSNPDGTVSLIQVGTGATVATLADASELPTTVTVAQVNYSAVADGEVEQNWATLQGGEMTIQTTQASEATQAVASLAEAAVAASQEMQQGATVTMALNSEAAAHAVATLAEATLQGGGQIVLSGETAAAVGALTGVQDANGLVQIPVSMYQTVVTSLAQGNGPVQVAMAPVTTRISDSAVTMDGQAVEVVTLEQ
Outline: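 Endogenous NRF1-driven reporter transcription measured in transiently transfected human HepG2 liver cells. Readout: reporter mRNA by RT-PCR and capillary electrophoresis with fluorescence detection, 24 h post-dosing. Gain or loss of signal fitted relative to DMSO baseline.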

[2] = ATG_NFI_CIS: Attagene CIS-FACTORIAL HepG2 Assay for human Nuclear Factor I (NFI) (AID 2282989); details: HepG2 cis-regulatory reporter, NFI response element transcription; actives raise or lower the signal
Outline: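 Multiplexed cis-reporter system in human HepG2 cells reports native TF activity as reporter mRNA induction 24 h post-dose. Fragments labelled with 6-FAM, HpaI-digested and resolved by capillary electrophoresis; activity fitted both directions versus DMSO.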

[3] = biological target: Myc proto-oncogene protein (Homo sapiens) (UniProt P01106); test: ATG_Myc_CIS: Attagene CIS-FACTORIAL HepG2 Assay for human Myelocytomatosis (Myc) Proto-Oncogene Transcription Factor (AID 2282990); details: HepG2, Attagene cis-reporter transcription factor activity; actives raise or lower the signal
Sequence of Myc proto-oncogene protein (Homo sapiens) (P01106 whole entry, looked up): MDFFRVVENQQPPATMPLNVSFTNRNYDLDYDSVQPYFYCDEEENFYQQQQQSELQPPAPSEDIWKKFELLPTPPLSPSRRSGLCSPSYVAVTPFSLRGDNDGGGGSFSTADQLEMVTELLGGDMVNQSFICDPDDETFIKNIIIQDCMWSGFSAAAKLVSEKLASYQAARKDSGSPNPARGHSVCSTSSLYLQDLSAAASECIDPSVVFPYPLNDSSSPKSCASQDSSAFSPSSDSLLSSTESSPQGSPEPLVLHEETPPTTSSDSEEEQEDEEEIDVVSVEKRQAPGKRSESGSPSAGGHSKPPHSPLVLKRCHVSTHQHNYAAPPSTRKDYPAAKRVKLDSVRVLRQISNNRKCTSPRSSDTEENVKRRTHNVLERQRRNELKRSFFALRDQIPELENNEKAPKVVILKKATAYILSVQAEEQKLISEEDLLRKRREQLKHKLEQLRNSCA
Outline: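 HepG2 cells transiently transfected with multiple cis-promoter-driven reporter transcription units, so endogenous TF activity is read. After 24 h compound exposure, reporter mRNA was quantified by RT-PCR, 6-FAM labelling, HpaI digestion and capillary electrophoresis; bidirectional fit versus DMSO.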

[4] = ATG_NF_kB_CIS: Attagene CIS-FACTORIAL HepG2 Assay for human Nuclear Factor Kappa B (NF-kB) (AID 2282991); details: HepG2 Attagene cis-factorial NF-kB reporter mRNA; actives raise or lower the signal
Outline: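 Read-out: reporter transcript levels quantified by RT-PCR plus capillary electrophoresis of 6-FAM-labelled, HpaI-cut fragments. Transfected HepG2 cells, 24 h compound exposure, endogenous NF-kB-driven cis element; gain or loss scored versus DMSO.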

[5] = ATG_NRF2_ARE_CIS: Attagene CIS-FACTORIAL HepG2 Assay for human Nuclear Factor Erythroid 2 Related Factor 2 (NFR2) response to Antioxidant Response Elements (ARE) (AID 2282992); details: HepG2 Attagene ARE/NRF2 reporter, transcription factor activity; actives raise or lower the signal
Outline: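 Readout: reporter mRNA quantified by RT-PCR plus FAM-labelled primer extension, HpaI digestion and capillary electrophoresis, 24 h after dosing transfected HepG2 cells. Gain or loss of signal is fitted bidirectionally against DMSO baseline.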

[6] = ATG_Oct_MLP_CIS: Attagene CIS-FACTORIAL HepG2 Assay for human Octamer-Binding Transcription Factor (Oct) (AID 2282993); details: HepG2 Attagene cis-factorial Oct reporter, mRNA; actives raise or lower the signal
Outline: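 After 24 h compound exposure, transfected HepG2 cells were lysed for total RNA; reporter-specific cDNA was PCR-amplified, fluorescently labelled and sized by capillary electrophoresis. Bidirectional curve fitting used DMSO as baseline.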

[7] = BSK_3C_TissueFactor: BioMAP Diversity Plus: 3C Assay for Tissue Factor Biomarker Activity (AID 2282997); details: BioMAP 3C HUVEC, tissue factor biomarker readout; actives raise or lower the signal
Outline: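 HUVEC, 3C system, 24 h post-dose; Tissue Factor by ELISA; bidirectional fit vs DMSO baseline.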

[8] = BSK_3C_uPAR: BioMAP Diversity Plus: 3C Assay for Urokinase-type plasminogen activator receptor (uPAR) Biomarker Activity (AID 2282998); details: BioMAP 3C HUVEC, uPAR biomarker ELISA; actives raise or lower the signal
Outline: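 Values derive from bidirectional curve fitting relative to DMSO, which served as baseline of activity. uPAR was measured by ELISA in human umbilical vein endothelial primary cultures 24 h after compound addition.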

[9] = BSK_3C_VCAM1: BioMAP Diversity Plus: 3C Assay for Vascular cell adhesion molecule 1 (VCAM1) Biomarker Activity (AID 2282999); details: BioMAP 3C HUVEC, VCAM1 ELISA, cytokine-stimulated; actives raise or lower the signal
Outline: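 Vascular primary endothelium (human umbilical vein) was exposed to chemicals and assayed 24 h later. VCAM-1 levels came from ELISA, with DMSO serving as baseline for bidirectional fitting.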

[10] = BSK_4H_Eotaxin3: BioMAP Diversity Plus: 4H Assay for Eotaxin 3 Biomarker Activity (AID 2283000); details: primary human endothelial cells (HUVEC); actives raise or lower the signal
Outline: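 Readout is Eotaxin-3 (CCL26) level by ELISA in primary human umbilical vein endothelial cells harvested 24 h after chemical exposure; activity fitted in both directions against DMSO control.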

[11] = biological target: human Peroxisome Proliferator-activated Receptor delta (PPARd), PPARD (gene 5467) (UniProt Q03181); test: ATG_PPARd_TRANS: Attagene TRANS-FACTORIAL HepG2 Assay for human Peroxisome Proliferator-activated Receptor delta (PPARd) (AID 2283002; active = hit-call score of the fitted dose curve at least 0.9, where 1 is the maximum)
Sequence of human Peroxisome Proliferator-activated Receptor delta (PPARd), PPARD (gene 5467) (Q03181 whole entry, looked up, the tested form may be a part): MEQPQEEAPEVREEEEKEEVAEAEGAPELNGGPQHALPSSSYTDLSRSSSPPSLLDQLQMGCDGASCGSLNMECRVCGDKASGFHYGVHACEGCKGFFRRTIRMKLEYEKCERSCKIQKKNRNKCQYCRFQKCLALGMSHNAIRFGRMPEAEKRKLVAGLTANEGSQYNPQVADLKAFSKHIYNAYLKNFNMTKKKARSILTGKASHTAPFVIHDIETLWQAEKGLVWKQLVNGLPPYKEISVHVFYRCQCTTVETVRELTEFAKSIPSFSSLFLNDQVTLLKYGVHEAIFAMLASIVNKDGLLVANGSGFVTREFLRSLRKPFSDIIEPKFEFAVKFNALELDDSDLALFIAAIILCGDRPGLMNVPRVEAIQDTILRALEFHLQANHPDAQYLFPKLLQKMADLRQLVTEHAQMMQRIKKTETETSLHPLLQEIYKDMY
Outline: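 HepG2 cells transiently transfected with multiplexed GAL4-UAS reporter units and exogenous chimeric NR-Gal4 proteins; 24 h compound exposure. Reporter mRNA measured by RT-PCR, 6-FAM labelling, HpaI digestion and capillary electrophoresis; gain of signal versus DMSO.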

[12] = read-out: Intercellular Adhesion Molecule 1 (ICAM1), ICAM1 (gene 3383); test: BSK_3C_ICAM1: BioMAP Diversity Plus: 3C Assay for Intercellular Adhesion Molecule 1 (ICAM1) Biomarker Activity (AID 2283003); details: primary human endothelial cells (HUVEC); actives raise or lower the signal
Outline: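 Chemicals are dosed onto primary human umbilical vein endothelium (3C system). After 24 h, ICAM-1 is measured by ELISA, and responses are fitted bidirectionally relative to DMSO.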

[13] = biological target: human Retinoic Acid Receptor beta (RARb), RARB (gene 5915) (UniProt P10826); test: ATG_RARb_TRANS: Attagene TRANS-FACTORIAL HepG2 Assay for human Retinoic Acid Receptor beta (AID 2283004; active = hit-call score of the fitted dose curve at least 0.9, where 1 is the maximum)
Sequence of human Retinoic Acid Receptor beta (RARb), RARB (gene 5915) (P10826 whole entry, looked up, the tested form may be a part): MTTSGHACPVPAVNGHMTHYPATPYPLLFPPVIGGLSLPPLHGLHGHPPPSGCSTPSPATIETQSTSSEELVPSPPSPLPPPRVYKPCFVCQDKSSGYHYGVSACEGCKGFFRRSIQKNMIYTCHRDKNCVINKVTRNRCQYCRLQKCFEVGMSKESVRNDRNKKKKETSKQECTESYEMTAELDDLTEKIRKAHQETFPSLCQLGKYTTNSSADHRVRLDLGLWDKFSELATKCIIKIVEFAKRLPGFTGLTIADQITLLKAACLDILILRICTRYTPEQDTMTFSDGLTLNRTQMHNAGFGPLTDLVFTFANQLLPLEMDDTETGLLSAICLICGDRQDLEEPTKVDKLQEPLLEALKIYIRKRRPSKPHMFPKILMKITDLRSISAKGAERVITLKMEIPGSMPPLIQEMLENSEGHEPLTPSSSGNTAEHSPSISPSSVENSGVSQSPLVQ
Outline: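 Readout is reporter mRNA induction: RNA reverse-transcribed, PCR-amplified, FAM-labelled, HpaI-cut and resolved by capillary electrophoresis. Transiently transfected HepG2 cells carrying exogenous NR–Gal4 chimeras were dosed for 24 h; activity fitted upward relative to DMSO.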

[14] = BSK_3C_Proliferation: Cell Proliferation Assessment in the BioMAP Diversity Plus: 3C Assay (AID 2283006); details: primary human endothelial cells (HUVEC);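 as to AC50: potency may reflect either rise or fall in cell number versus DMSO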
Outline: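 Cells (human umbilical vein endothelial, sub-confluent) receive test chemical; after 48 h they are fixed in 10% trichloroacetic acid, stained with 0.1% SRB and read at 560 nm. Activity is referenced to DMSO, fitting increases and decreases.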

[15] = biological target: Peroxisome proliferator-activated receptor gamma (Homo sapiens) (UniProt P37231); test: ATG_PPARg_TRANS: Attagene TRANS-FACTORIAL HepG2 Assay for human Peroxisome Proliferator-activated Receptor-gamma (PPARg) (AID 2283007; active = hit-call score of the fitted dose curve at least 0.9, where 1 is the maximum)
Sequence of Peroxisome proliferator-activated receptor gamma (Homo sapiens) (P37231 whole entry, looked up, the tested form may be a part): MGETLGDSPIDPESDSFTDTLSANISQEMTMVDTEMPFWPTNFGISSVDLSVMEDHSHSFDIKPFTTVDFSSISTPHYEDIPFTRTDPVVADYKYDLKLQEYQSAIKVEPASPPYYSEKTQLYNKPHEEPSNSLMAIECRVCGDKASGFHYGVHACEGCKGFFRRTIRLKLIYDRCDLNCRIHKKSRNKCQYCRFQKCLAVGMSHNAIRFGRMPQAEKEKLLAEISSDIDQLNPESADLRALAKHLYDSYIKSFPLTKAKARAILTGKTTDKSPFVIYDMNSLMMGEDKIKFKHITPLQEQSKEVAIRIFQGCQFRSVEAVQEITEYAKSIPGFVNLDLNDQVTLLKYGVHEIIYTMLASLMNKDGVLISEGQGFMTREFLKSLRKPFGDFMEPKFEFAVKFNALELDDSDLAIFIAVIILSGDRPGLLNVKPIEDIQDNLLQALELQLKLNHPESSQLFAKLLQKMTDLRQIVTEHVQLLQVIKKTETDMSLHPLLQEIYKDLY
Outline: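 Read-out: reporter mRNA induction, detected by fluorescence after RT-PCR and capillary electrophoresis. Transiently transfected human HepG2 liver cells carrying a chimeric NR-Gal4 construct were dosed for 24 h; activity was fitted upward relative to DMSO.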

[16] = biological target: Nuclear receptor subfamily 1 group I member 2 (Homo sapiens) (UniProt O75469); test: ATG_PXR_TRANS: Attagene TRANS-FACTORIAL HepG2 Assay for human Pregnane X Receptor (PXR) (AID 2283008; active = hit-call score of the fitted dose curve at least 0.9, where 1 is the maximum)
Sequence of Nuclear receptor subfamily 1 group I member 2 (Homo sapiens) (O75469 whole entry, looked up, the tested form may be a part): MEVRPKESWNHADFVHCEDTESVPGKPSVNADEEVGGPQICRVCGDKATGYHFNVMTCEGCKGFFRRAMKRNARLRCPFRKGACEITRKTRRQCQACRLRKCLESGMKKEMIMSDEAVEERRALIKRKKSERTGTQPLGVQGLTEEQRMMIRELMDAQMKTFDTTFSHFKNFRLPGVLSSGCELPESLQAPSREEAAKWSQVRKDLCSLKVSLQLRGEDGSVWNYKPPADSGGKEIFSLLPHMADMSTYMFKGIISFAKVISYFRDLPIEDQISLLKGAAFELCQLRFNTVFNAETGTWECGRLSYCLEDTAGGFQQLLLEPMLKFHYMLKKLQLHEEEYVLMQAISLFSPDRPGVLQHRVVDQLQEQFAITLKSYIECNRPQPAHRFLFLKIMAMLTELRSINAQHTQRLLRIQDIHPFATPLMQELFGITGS
Outline: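 Trans-factorial format: exogenous NR-Gal4 fusion activity, not endogenous factor, in transfected human HepG2 liver cells. After 24 h dosing, RNA isolated, reverse-transcribed, amplified and resolved by capillary electrophoresis; induction scored versus DMSO.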

[17] = biological target: human Retinoic Acid Receptor gamma (RARg), RARG (gene 5916) (UniProt P13631); test: ATG_RARg_TRANS: Attagene TRANS-FACTORIAL HepG2 Assay for human Retinoic Acid Receptor gamma (RARg) (AID 2283009; active = hit-call score of the fitted dose curve at least 0.9, where 1 is the maximum;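 as to AC50: AC50 is for reporter induction above DMSO meaning RARg activation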)
Sequence of human Retinoic Acid Receptor gamma (RARg), RARG (gene 5916) (P13631 whole entry, looked up, the tested form may be a part): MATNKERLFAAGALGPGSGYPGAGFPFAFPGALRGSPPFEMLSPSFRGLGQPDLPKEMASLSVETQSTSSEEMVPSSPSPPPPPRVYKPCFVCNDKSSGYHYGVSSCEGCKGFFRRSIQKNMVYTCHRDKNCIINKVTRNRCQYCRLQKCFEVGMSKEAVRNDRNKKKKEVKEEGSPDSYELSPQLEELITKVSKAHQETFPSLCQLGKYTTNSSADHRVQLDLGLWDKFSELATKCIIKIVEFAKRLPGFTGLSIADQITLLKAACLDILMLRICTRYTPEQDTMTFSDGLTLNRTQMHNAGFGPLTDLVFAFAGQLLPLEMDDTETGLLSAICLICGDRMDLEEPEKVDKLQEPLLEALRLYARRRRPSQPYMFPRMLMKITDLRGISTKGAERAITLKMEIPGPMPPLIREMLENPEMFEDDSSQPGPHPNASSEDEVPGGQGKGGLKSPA
Outline: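 TRANS format measured activity of exogenous NR-GAL4 fusion (RARg) in transfected HepG2 liver cells after 24 h dosing. Induced reporter RNA was detected by RT-PCR/capillary electrophoresis fluorescence, analysed in the positive direction against DMSO.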

[18] = biological target: Cellular tumor antigen p53 (Homo sapiens) (UniProt P04637); test: ATG_p53_CIS: Attagene CIS-FACTORIAL HepG2 Assay for human p53 Transcription Factor (AID 2282994); details: HepG2 p53 cis-element reporter, Attagene mRNA; actives raise or lower the signal
Sequence of Cellular tumor antigen p53 (Homo sapiens) (P04637 whole entry, looked up): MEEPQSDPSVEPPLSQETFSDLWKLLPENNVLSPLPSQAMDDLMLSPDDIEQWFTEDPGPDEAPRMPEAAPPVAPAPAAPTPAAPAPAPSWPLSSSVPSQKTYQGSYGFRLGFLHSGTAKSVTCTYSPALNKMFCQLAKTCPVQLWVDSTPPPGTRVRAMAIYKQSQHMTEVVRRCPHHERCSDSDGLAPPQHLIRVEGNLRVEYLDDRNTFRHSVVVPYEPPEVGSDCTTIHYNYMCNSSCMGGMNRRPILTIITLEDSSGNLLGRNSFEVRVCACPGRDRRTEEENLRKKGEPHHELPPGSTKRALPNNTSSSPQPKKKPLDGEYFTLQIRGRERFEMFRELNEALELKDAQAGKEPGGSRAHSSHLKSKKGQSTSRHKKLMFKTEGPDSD
Outline: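 Read-out: reporter mRNA by RT-PCR plus capillary electrophoresis with fluorescence detection. Human HepG2 liver cells carried transfected multi-reporter cis-element constructs, dosed 24 h. Gain or loss of signal fitted bidirectionally against DMSO control.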

[19] = biological target: human Peroxisome Proliferator-activated Receptor alpha (PPARa), PPARA (gene 5465) (UniProt Q07869); test: ATG_PPARa_TRANS: Attagene TRANS-FACTORIAL HepG2 Assay for human Peroxisome Proliferator-activated Receptor alpha (PPARa) (AID 2283001; active = hit-call score of the fitted dose curve at least 0.9, where 1 is the maximum;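 as to AC50: potency for gain of reporter signal over DMSO so agonist or activator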)
Sequence of human Peroxisome Proliferator-activated Receptor alpha (PPARa), PPARA (gene 5465) (Q07869 whole entry, looked up): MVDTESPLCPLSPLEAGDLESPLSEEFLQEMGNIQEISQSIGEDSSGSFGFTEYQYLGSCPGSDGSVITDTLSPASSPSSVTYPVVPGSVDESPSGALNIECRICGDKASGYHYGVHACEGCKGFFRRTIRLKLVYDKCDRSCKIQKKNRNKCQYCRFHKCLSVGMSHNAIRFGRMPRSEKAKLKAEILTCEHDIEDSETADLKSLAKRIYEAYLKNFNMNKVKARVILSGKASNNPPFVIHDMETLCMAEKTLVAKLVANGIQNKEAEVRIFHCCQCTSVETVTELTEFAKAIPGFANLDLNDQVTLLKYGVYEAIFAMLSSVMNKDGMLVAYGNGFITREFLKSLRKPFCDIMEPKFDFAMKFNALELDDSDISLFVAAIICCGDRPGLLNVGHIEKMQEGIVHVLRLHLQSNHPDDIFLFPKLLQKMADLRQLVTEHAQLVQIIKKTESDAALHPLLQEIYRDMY
Outline: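 Cells (HepG2) are transfected with multiple reporter transcription units, exposed to chemical for 24 h, then total RNA is reverse-transcribed and amplified. Labelled products are quantified by capillary electrophoresis; induction is referenced to DMSO.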

[20] = biological target: Retinoic acid receptor alpha (Homo sapiens) (UniProt P10276); test: ATG_RARa_TRANS: Attagene TRANS-FACTORIAL HepG2 Assay for human Retinoic Acid Receptor alpha (RARa) (AID 2283005; active = hit-call score of the fitted dose curve at least 0.9, where 1 is the maximum)
Sequence of Retinoic acid receptor alpha (Homo sapiens) (P10276 whole entry, looked up, the tested form may be a part): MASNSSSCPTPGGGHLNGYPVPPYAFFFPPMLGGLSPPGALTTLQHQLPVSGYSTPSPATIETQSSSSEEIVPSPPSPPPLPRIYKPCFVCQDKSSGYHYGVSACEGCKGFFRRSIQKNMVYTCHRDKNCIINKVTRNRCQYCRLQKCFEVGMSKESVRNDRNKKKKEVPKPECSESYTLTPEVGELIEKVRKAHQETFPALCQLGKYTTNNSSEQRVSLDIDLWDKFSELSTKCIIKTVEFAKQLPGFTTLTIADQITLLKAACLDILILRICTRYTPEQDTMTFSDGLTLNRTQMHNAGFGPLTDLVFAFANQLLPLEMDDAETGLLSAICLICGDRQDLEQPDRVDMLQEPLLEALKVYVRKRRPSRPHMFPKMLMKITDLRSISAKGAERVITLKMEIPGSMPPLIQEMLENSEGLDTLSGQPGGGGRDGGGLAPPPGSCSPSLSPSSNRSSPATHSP
Outline: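 HepG2 cells transiently transfected with multiple reporter units expressing chimeric RARα-GAL4 fusion, with GAL4-UAS-driven reporters. After 24 h compound exposure, reporter mRNA induction quantified by RT-PCR and capillary electrophoresis with fluorescent labeling; gain-of-signal fitted relative to DMSO control.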

Measured: AC50

FC(F)(F)C(F)(F)C(F)(F)C(F)(F)C(F)(F)CCI
active: [5] 88.9 µM | [14] 30 µM | [15] 73 µM
inactive: [1] | [2] | [3] | [4] | [6] | [7] | [8] | [9] | [10] | [11] | [12] | [13] | [14] | [16] | [17]

c1ccc(B(c2ccccc2)c2ccccc2)cc1
active: [2] 26.7 µM | [5] 33.9 µM | [15] 33.9 µM | [16] 4.69 µM
inactive: [1] | [3] | [4] | [18] | [11]

COC(=O)CCC(F)(F)C(F)(F)C(F)(F)C(F)(F)F
not listed: [15] | [18] | [20]
inactive: all other assays above

CCCCCCOC(=O)c1ccccc1O
active: [7] 48 µM and 38.5 µM | [8] 24.5 µM and 41.1 µM | [9] 38.1 µM and 37.2 µM | [10] 37.6 µM and 43.5 µM | [12] 38.6 µM and 47 µM | [14] 35.3 µM and 40.9 µM
not listed: [13] | [17] | [18] | [20]
inactive: all other assays above

OCC(F)(F)C(F)(F)C(F)(F)C(F)(F)C(F)(F)C(F)F
not listed: [17] | [19]
inactive: all other assays above

Cc1cccc(N(C)C)c1
inactive: [1] | [2] | [3] | [4] | [5] | [6] | [18] | [19] | [15] | [16] | [17]

CCCCCCCCCCCCCCCC[N+](C)(C)Cc1ccccc1
active: [3] 25.1 µM | [7] 20 µM | [8] 20 µM | [9] 8.49 µM | [10] 6.55 µM | [19] 45 µM | [12] 2.35 µM | [14] 0.604 µM | [15] 60.2 µM | [17] 49.9 µM
inactive: [1] | [2] | [4] | [5] | [6] | [13] | [20] | [16]

O=C(O)C(F)(F)C(F)(F)C(F)(F)C(F)(F)C(F)(F)C(F)(F)C(F)(F)C(F)(F)Cl
active: [5] 12.7 µM | [6] 50 µM and 57.9 µM | [18] 57.7 µM and 69.5 µM | [7] 54.4 µM | [8] 44.9 µM | [9] 48.7 µM | [10] 49.9 µM | [19] 20.2 µM and 18.8 µM | [14] 53.2 µM and 48.1 µM | [15] 31.1 µM and 34.1 µM | [16] 50 µM
inactive: [1] | [2] | [3] | [4] | [5] | [7] | [8] | [10] | [11] | [12] | [16] | [17]

c1ccc(-c2ccccc2-c2ccccc2)cc1
active: [5] 32.9 µM | [16] 27 µM
inactive: [1] | [3] | [4] | [18] | [11] | [15]

COC(OC(C)=O)c1ccccc1 (stereo not given)
inactive: [1] | [3] | [4] | [5] | [6] | [18] | [11] | [15] | [16]

CC(C)OC(=O)c1ccccc1C(=O)OC(C)C
inactive: [1] | [2] | [3] | [4] | [5] | [13] | [20] | [17]
active: [15] 100 µM | [16] 5.74 µM

CCN(Cc1cccc(S(=O)(=O)O)c1)c1ccc(C(=C2C=CC(=[N+](CC)Cc3cccc(S(=O)(=O)O)c3)C=C2)c2ccc(O)cc2S(=O)(=O)[O-])cc1
inactive: [1] | [3] | [4] | [5] | [19] | [11] | [15] | [16]

CCc1c(Br)c(Br)c(Br)c(Br)c1Br
active: [7] 4.73 µM | [8] 20 µM | [10] 20 µM | [16] 7.09 µM
not listed: [2] | [15] | [19]
inactive: all other assays above

O=C(O)C(F)(F)C(F)(F)F
not listed: [1] | [13] | [17]
inactive: all other assays above

O=S(=O)(OCC(F)F)C(F)(F)F
not listed: [2] | [6] | [13] | [17] | [20]
inactive: all other assays above
